Our source for the outcome and Potency values is PubChem BioAssay (Tox21).

Values joined by “and” are separate entries in the source; they are usually repeats but may differ in a detail not shown here. Equal entries are not always repeated. Records with an inconclusive call do not appear. Some compounds were tested as several samples or in several runs, with calls that do not always agree. Active and inactive are the calls of the source. Unless noted, the call rests on the fitted dose curve.

Experiment [1] in a line: qHTS assay to identify small molecule antagonists of the vitamin D receptor (VDR) signaling pathway - cell viability counter screen (AID 743225; active means well fitted curve in the direction sought with a large enough effect in the repeat runs; an effect the other way counts as inactive or inconclusive; further: nearly all actives have a fitted effect of over 50% in size). The procedure, abridged:
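VDR-UAS-bla HEK 293T cells were plated and incubated 4 h at 37C, then dosed with compound plus 3 nM (final) 1-alpha,25-dihydroxyvitamin D3 for 16 h. After the 2 h beta-lactamase read, viability in the same wells was read as CellTiter-Glo luminescence after 30 min at room temperature.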

A short description of experiment [2]: qHTS assay to identify small molecule agonists of the NFkB signaling pathway (AID 1159509; active means well fitted curve in the direction sought with a large enough effect in the signal ratio in the repeat runs, not every such curve was filed as active; the % refers to the signal ratio; further: series mostly up to about 61 µM). The procedure, abridged: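 ME-180 NFkB-bla, 2,000 cells/well, overnight plating; cpd pinned in DMSO, 5 h 37 C; B/G FRET substrate 1.5 h RT; ex 405, em 460/530 nm.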
Experiment [3] is described as follows: qHTS assay to identify small molecule agonists of the NFkB signaling pathway - cell viability counter screen (AID 1159515). Further: series mostly up to about 61 µM; nearly all actives have a fitted effect of over 55% in size. Put shortly:
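Using the same wells as the NFkB reporter read, ME-180 NFkB-bla cells given compounds for 5 hr were assessed for viability via CellTiter-Glo, with luminescence taken after a 30 min room-temperature incubation.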
(In qHTS, concentration-response curves come from the screen itself.)

Experiment [4] in a line: qHTS assay to identify small molecule agonists of the endoplasmic reticulum stress response signaling pathway (AID 1159516; active means well fitted activation curve with a large enough effect in the signal ratio in the repeat runs, not every such curve was filed as active; the % refers to the signal ratio). Put shortly:
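An ESRE-bla HeLa cell assay: compounds were pin-transferred from DMSO onto overnight-plated cells and left 5 hr at 37 C. Substrate was then loaded for 2 hr at room temperature before reading fluorescence at 460 nm and 530 nm.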

Experiment [5] can be described thus: qHTS assay to identify small molecule agonists of the endoplasmic reticulum stress response signaling pathway - cell viability counter screen (AID 1159517).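 Further: HeLa cells carrying an ER stress response element beta-lactamase reporter; series mostly up to about 61 µM; nearly all actives have a fitted effect of over 50% in size.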 Put shortly: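 CellTiter-Glo was added to wells already read for beta-lactamase FRET, and luminescence was recorded 30 min later. Cells: ESRE-bla HeLa, 1,500 per well, compound exposure 5 hr at 37 C.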
Experiment [6] can be described thus: qHTS assay to identify small molecule antagonists of the retinoid-related orphan receptor gamma (ROR-gamma) signaling pathway - cell viability counter screen (AID 1159520; active means well fitted curve in the direction sought with a large enough effect in the repeat runs; an effect the other way counts as inactive or inconclusive; further: nearly all actives have a fitted effect of over 50% in size; further: potency means the concentration at half of the fitted maximal effect). Put shortly: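 Tet-on ROR gamma CHO cells (1,000/well) were plated 4 hr, given compounds in DMSO for 2 hr at 37 C, then induced with 1 uM final doxycycline for 16 hr. Viability was read as ATP by CellTiter-Glo luminescence after 30 min.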

For experiment [7], the target named is Nuclear receptor ROR-gamma (Homo sapiens) (UniProt P51449). Briefly: qHTS assay to identify small molecule antagonists of the retinoid-related orphan receptor gamma (ROR-gamma) signaling pathway (AID 1159521; active means well fitted curve in the direction sought with a large enough effect in the repeat runs; an effect the other way counts as inactive or inconclusive; further: nearly all actives have a fitted effect of over 50% in size; further: potency means the concentration at half of the fitted maximal effect). Put shortly: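 Tet-on ROR-gamma CHO cells with ROR response element-luciferase reporter; compounds added 2 hr before 1 uM doxycycline induction, then 16 hr at 37 C. Antagonism scored as decreased ONE-Glo luminescence.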

Experiment [8] in a line: qHTS assay to identify small molecule agonists of the AP-1 signaling pathway - cell viability counter screen (AID 1159525). Further: nearly all actives have a fitted effect of over 55% in size. Further: potency means the concentration at half of the fitted maximal effect. Put shortly:
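ME-180 AP-1-bla, 2500 cells/well, Opti-MEM + 0.5% dialyzed FBS; overnight 37 °C; cpd 15-pt titration, 5 h 37 °C; CellTiter-Glo 30 min RT; luminescence read; normalised to TOAB and DMSO controls.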

Experiment [9] is described as follows: qHTS assay to identify small molecule agonists of the AP-1 signaling pathway (AID 1159526).
Experiment [10] can be described thus: qHTS assay to identify small molecule agonists of the vitamin D receptor (VDR) signaling pathway - cell viability counter screen (AID 743224; active means well fitted curve in the direction sought with a large enough effect in the repeat runs; an effect the other way counts as inactive or inconclusive; further: nearly all actives have a fitted effect of over 50% in size; further: potency means the concentration at half of the fitted maximal effect). Put shortly: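 Plated VDR-bla cells (4 h, 37C) received compound, incubated 16 h, then LiveBLAzer substrate 2 h RT; CellTiter-Glo added afterwards, luminescence read at 30 min.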

In the case of `CC[C@H](C)C(=O)O[C@H]1C[C@@H](C)C=C2C=C[C@H](C)[C@H](CC[C@@H]3C[C@@H](O)CC(=O)O3)[C@H]21`, the call in experiment [1], in experiment [2], in [3], in [4], in experiment [5] and in experiment [9] was inactive. For the same compound, the Potency in [6] is 27.7 µM (active); in [7], 982 nM (active) and 1.21 µM (active); in experiment [8], 55.7 µM (active) and inactive.

For the compound `CCCCCC/C(C=O)=C\c1ccccc1`, the Potency entry in [10], in experiment [6] and in experiment [8] was “inactive” in each case. In addition, the result in experiment [1], in [2], in experiment [3], in experiment [4], in experiment [5] and in experiment [9] was inactive.

With `OCCOCCOCCO`, the Potency result in experiment [10], in experiment [6] and in [8] was “inactive” in each case. Also, the outcome in experiment [1], in [2], in experiment [3], in [4], in [5] and in [9] was inactive.

For the compound `CCCSc1ccc2nc(NC(=O)OC)[nH]c2c1`, the Potency entry in experiment [10], in experiment [6] and in experiment [8] was “inactive” in each case. Further, the outcome in experiment [1], in [2], in experiment [3], in [4], in experiment [5] and in [9] was inactive.

As for `OCCOCCN1CCN(C2=Nc3ccccc3Sc3ccccc32)CC1`, the Potency entry in [10], in experiment [6] and in [8] was “inactive” throughout. For the same compound, the result in experiment [1], in [2], in experiment [3], in experiment [4], in experiment [5] and in experiment [9] was inactive.

Consider `CCCCCCCCCC`, for which the outcome in experiment [1], in experiment [2], in experiment [3], in experiment [4], in experiment [5] and in experiment [9] was inactive. Besides, the Potency result in experiment [6], in experiment [7] and in experiment [8] was “inactive” each time.

In the case of `CN(C)CCOCCN(C)C`, the Potency result in [10], in experiment [6] and in experiment [8] was “inactive” in each case. Besides, the call in experiment [1], in experiment [2], in [3], in experiment [4], in experiment [5] and in experiment [9] was inactive.

As to `CC(C)CC(=O)CC(C)C`, the compound was called inactive in experiment [1], in experiment [2], in [3], in experiment [4], in experiment [5] and in experiment [9]. Besides, the Potency entry in [6], in experiment [7] and in experiment [8] was “inactive” throughout.

Take `CC(=O)OCC(=O)[C@@]12N=C(C)O[C@@H]1C[C@H]1[C@@H]3CCC4=CC(=O)C=C[C@]4(C)[C@H]3[C@@H](O)C[C@@]12C`: the call in experiment [1], in experiment [2], in [3], in experiment [4], in [5] and in [9] was inactive. The Potency result in [6], in [7] and in [8] was “inactive” each time.

As to `CCCCCCCCCCCCCCCO`, the Potency result in experiment [10], in experiment [6], in experiment [7] and in experiment [8] was “inactive” throughout. The compound was classed as inactive in [1], in experiment [2], in experiment [3], in [4], in experiment [5] and in experiment [9].

For `CSCCC=O`, the Potency result in experiment [10], in experiment [6] and in experiment [8] was “inactive” throughout. In addition, the call in [1], in [2], in experiment [3], in experiment [4], in [5] and in experiment [9] was inactive.

As for `CCCCC(CC)CO` (configuration not stated), the Potency result in experiment [10], in experiment [6], in experiment [7] and in [8] was “inactive” in each case. Besides, the compound was called inactive in experiment [1], in [2], in experiment [3], in [4], in experiment [5] and in [9].

As to `Cc1cccnc1`, the Potency entry in experiment [10], in experiment [6], in experiment [7] and in experiment [8] was “inactive” each time. Further, the outcome in [1], in [2], in experiment [3], in experiment [4], in experiment [5] and in experiment [9] was inactive.

Turning to `Fc1ccc(Br)cc1`, the Potency entry in experiment [10], in experiment [6] and in experiment [8] was “inactive” in each case. Further, the call in experiment [1], in [2], in [3], in experiment [4], in experiment [5] and in experiment [9] was inactive.

With `FC(F)(F)c1ccc(Cl)c(Cl)c1`, the Potency result in experiment [10], in experiment [6], in experiment [7] and in experiment [8] was “inactive” each time. The call in [1], in experiment [2], in experiment [3], in experiment [4], in experiment [5] and in [9] was inactive.

Consider `O=S1(=O)CC=CC1`, for which the Potency result in experiment [10], in experiment [6], in experiment [7] and in experiment [8] was “inactive” each time. In addition, the call in experiment [1], in [2], in [3], in [4], in experiment [5] and in [9] was inactive.

Consider `COCCCOc1ccnc(CS(=O)c2nc3ccccc3[nH]2)c1C` (configuration not stated), for which the outcome in experiment [2], in experiment [3], in experiment [4], in [5] and in [9] was inactive. Further, the Potency entry in experiment [6], in experiment [7] and in experiment [8] was “inactive” each time.

Regarding `CC1=C(C)S(=O)(=O)CCS1(=O)=O`, the Potency result in experiment [10], in experiment [6] and in experiment [8] was “inactive” in each case. The compound was classed as inactive in experiment [1], in experiment [2], in experiment [3], in [4], in experiment [5] and in experiment [9].

As to `O=c1[nH]nnc2ccccc12`, the Potency entry in experiment [10], in experiment [6], in [7] and in experiment [8] was “inactive” in each case. Further, the compound was called inactive in [1], in [2], in experiment [3], in [4], in experiment [5] and in [9].

For the compound `O=C(O)c1cc(O)c(O)c(O)c1`, the compound was classed as inactive in [1], in experiment [2], in experiment [3], in experiment [4], in [5] and in experiment [9]. Also, the Potency result in [6], in experiment [7] and in experiment [8] was “inactive” throughout.

For the compound `C=C(C)C(=O)O[C@H]1C[C@@H]2CC[C@@]1(C)C2(C)C`, the Potency result in experiment [10] and in experiment [6] was “inactive” in each case. For the same compound, the result in [1], in [2], in experiment [3], in [4], in [5] and in experiment [9] was inactive. In addition, the Potency in [7] was 963 nM (active) and inactive; in [8] it was 4.87 µM (active) and inactive.

For `C=CCOC(=O)c1ccccc1C(=O)OCC=C`, the Potency result in experiment [10], in experiment [6] and in experiment [8] was “inactive” each time. Besides, the call in [1], in experiment [2], in experiment [3], in [4], in experiment [5] and in [9] was inactive.

In the case of `ON=C1CCCCC1`, the Potency entry in experiment [10] was “inactive and 38.9 µM (active)”. Besides, the outcome in experiment [1], in [2], in experiment [3], in [4], in experiment [5] and in experiment [9] was inactive. Moreover, the Potency result in experiment [6] and in experiment [8] was “inactive” throughout.

For the compound `Cc1ccc(N(C)C)cc1`, the Potency entry in experiment [10], in experiment [6] and in experiment [8] was “inactive” each time. Besides, the outcome in experiment [1], in experiment [2], in [3], in experiment [4], in experiment [5] and in experiment [9] was inactive.
